# In PubChem BioAssay:
# Results filed as inconclusive are left out. The source made the active and inactive calls. Unless noted, no cut-off is given here; in the data, nearly all actives have AC50 up to about 30 µM.
# Experiments:
# [1] = viability loss in pontine glioma line – cell-based, SU-DIPG-XVII, MIPE5.0, CellTiter-Glo, qHTS, dose response (AID 1347060; cut-off not given, nearly all actives have AC50 up to about 26 µM;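 for AC50: cells exposed to compound for 48 hours before viability readout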); conditions: CellTiter-Glo ATP luminescence
# [2] = viability loss in pontine glioma line – cell-based, SU-DIPG-XIII, MIPE5.0, CellTiter-Glo, qHTS, dose response (AID 1347064; cut-off not given, nearly all actives have AC50 up to about 23 µM;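 for AC50: cells exposed to compound for 48 hours before the viability read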); conditions: CellTiter-Glo ATP luminescence
# [3] = viability loss in pontine glioma line – cell-based, SU-DIPG-XXV, MIPE5.0, CellTiter-Glo, qHTS, dose response (AID 1347065; cut-off not given, nearly all actives have AC50 up to about 26 µM;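 note: cells exposed to compound for 48 hours before ATP readout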); conditions: CellTiter-Glo ATP luminescence
# [4] = JHH-DIPG-1 glioma cell viability, MIPE5.0 library, CellTiter-Glo luminescence, qHTS (AID 1347067; cut-off not given, nearly all actives have AC50 up to about 26 µM;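 note: cells exposed to compound for 48 hours before readout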); conditions: JHH-DIPG-1 glioma viability, CellTiter-Glo ATP luminescence
# [5] = growth inhibition of DIPG cells – cell-based, MIPE5.0 library, qHTS (AID 1347068; cut-off not given, nearly all actives have IC50 up to about 30 µM;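 for IC50: cells exposed to compound for 48 hours before viability readout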); conditions: SU-DIPG-XXV viability
# [6] = viability loss in pontine glioma line – cell-based, SU-DIPG-XIII, MIPE4.0, CellTiter-Glo, qHTS, dose response (AID 1347061; cut-off not given, nearly all actives have AC50 up to about 37 µM;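 note: cells exposed to compound for 48 hours before readout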); conditions: CellTiter-Glo ATP luminescence
# [7] = viability loss in pontine glioma line – cell-based, JHH-DIPG-1, MIPE4.0, CellTiter-Glo, qHTS, dose response (AID 1347062; cut-off not given, nearly all actives have AC50 up to about 27 µM;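 for AC50: cells exposed to compound for two days before readout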); conditions: JHH-DIPG-1 viability, CellTiter-Glo ATP luminescence
# [8] = viability loss in pontine glioma line – cell-based, SU-DIPG-IV, MIPE4.0, CellTiter-Glo, qHTS, dose response (AID 1347063); conditions: CellTiter-Glo ATP luminescence;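 note: compound exposure lasted 48 hours before the viability readout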
# [9] = growth inhibition of DIPG cells – cell-based, MIPE4.0 library, CellTiter-Glo luminescence, qHTS (AID 1347066); conditions: SU-DIPG-VI viability, CellTiter-Glo ATP luminescence;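 note: cells exposed to compound for 48 hours before readout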
# [10] = viability loss with induced miR-34 in A549 – imaging, A549 dox-inducible miR-34, nuclei and caspase counts, primary screen (AID 1347080;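 active = compounds whose cell count with miR-34 switched on is under 0.7 times the count with it off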); conditions: A549 miR-34 inducible, Hoechst nuclei count, 48 h
# [11] = MELAS cybrid and Rieske KO viability enhancers – cell-based, MELAS cybrids, Rieske KO mouse fibroblasts, CellTiter-Glo, primary screen (AID 1508586;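 active = mean z-score across replicates of 1.96 or higher in either the MELAS or the Rieske mutant cell line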;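 note: z relative to plate mean and SD of compound and empty wells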); conditions: low glucose
# [12] = galactose survival enhancers in mitochondrial complex I cybrids – cell-based, galactose medium, ATP luminescence, primary screen (AID 1645843;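 active = z-score of at least 1.8 in each of two replicates, scored against plate mean and spread of sample wells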;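 note: positive z means more ATP and so rescue of galactose-driven cybrid death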); conditions: complex I mutant cybrid cells, 72 h, stronger effect = higher value
# [13] = chitosan synthesis blockers in C. neoformans – flow cytometry, Cibacron Brilliant Red staining (AID 1347148; call rule not given here;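 note: compound exposure lasted three days at 37 degrees C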); conditions: Cryptococcus neoformans chitosan, stronger effect = lower value; at 10 µM unless noted
# [14] = measured here: relative caspase fold change +Dox/-Dox
# [15] = measured here: total cells with miR-34 induction, stronger effect = lower value
# [16] = measured here: total cells without miR-34 induction
# [17] = MELAS cybrid survival, CellTiter-Glo 48 h, stronger effect = higher value
# [18] = Rieske KO mouse fibroblast survival, CellTiter-Glo 72 h
# [19] = stronger effect = lower value, cell number ratio, induced over uninduced
smiles,measurement,setting,value
CN1C(=O)[C@@H](NC(=O)[C@H](CCC(F)(F)F)[C@H](CCC(F)(F)F)C(N)=O)N=C(c2ccccc2)c2ccccc21,outcome,[1],inactive
same,outcome,[2],inactive
same,outcome,[3],inactive
same,outcome,[4],inactive
same,outcome,[5],inactive
CC1(C)CC[C@]2(NC(=O)C(C)(F)F)CC[C@]3(C)[C@H](C(=O)C=C4[C@@]5(C)C=C(C#N)C(=O)C(C)(C)[C@@H]5CC[C@]43C)[C@@H]2C1,AC50,[1],7420 nM (active)
same,AC50,[2],10500 nM (active)
same,AC50,[3],9340 nM (active)
same,AC50,[4],7420 nM (active)
same,IC50,[5],11800 nM (active)
C[C@@]12OC(=O)[C@]1([C@@H](O)[C@@H]1C=CCCC1)NC(=O)[C@@H]2CCCl,AC50,[6],590 nM (active)
same,AC50,[7],41.8 nM (active)
same,AC50,[8],9.35 nM (active)
same,AC50,[2],14.8 nM (active)
same,AC50,[3],18.6 nM (active)
same,AC50,[9],23.5 nM (active)
same,AC50,[4],29.5 nM (active)
CC1(N2CCC(n3c([C@@H]4CCCNC4)nc4ccccc43)CC2)CCCCCCC1,outcome,[6],inactive
same,AC50,[7],14800 nM (active)
same,IC50,[5],20900 nM (active)
O=[N+]([O-])c1ncc[nH]1,outcome,[6],inactive
same,outcome,[7],inactive
same,outcome,[8],inactive
same,outcome,[9],inactive
same,fold change,[10]; stronger effect = lower value,0.87 (inactive)
same,fold change,[10]; [14],0.789
same,cell count,[10]; [15],7870
same,cell count,[10]; [16],9040
same,z-score,[11]; [17],-0.216 (inactive)
same,z-score,[11]; [18],0.743
CCOC(=O)Nc1ccc(NCc2ccc(F)cc2)cc1N,outcome,[6],inactive
same,outcome,[2],inactive
same,outcome,[3],inactive
same,outcome,[9],inactive
same,outcome,[4],inactive
same,outcome,[5],inactive
COc1ccc2c(c1)[C@]13CCCCC1C(C2)N(C)CC3 (some centres not stated),outcome,[7],inactive
same,outcome,[8],inactive
same,outcome,[9],inactive
same,fold change,[10]; stronger effect = lower value,0.884 (inactive)
same,fold change,[10]; [14],1.91
same,cell count,[10]; [15],7550
same,cell count,[10]; [16],8540
same,z-score,[12],0.055 (inactive)
C[C@@H]1O[C@@H](O[C@@H]2C=C3CC[C@H]4[C@@H](CC[C@]5(C)[C@H](c6ccc(=O)oc6)CC[C@@]45O)[C@@]3(C)CC2)[C@H](O)[C@H](O)[C@@H]1O,AC50,[6],9.35 nM (active)
same,AC50,[7],4.69 nM (active)
same,AC50,[8],20.9 nM (active)
same,AC50,[9],7.43 nM (active)
Cc1sc2c(c1C)C(c1ccc(Cl)cc1)=N[C@@H](CC(=O)OC(C)(C)C)c1nnc(C)n1-2,AC50,[6],18700 nM (active)
same,AC50,[3],2630 nM (active)
same,AC50,[4],16600 nM (active)
c1cc2c(cc1[C@H]1OC[C@H]3[C@@H]1CO[C@@H]3c1ccc3c(c1)OCO3)OCO2,outcome,[7],inactive
same,outcome,[9],inactive
COc1ccc(CC2NCCc3cc(OC)c(OC)cc32)cc1OC (configuration not stated),outcome,[6],inactive
same,outcome,[8],inactive
same,outcome,[9],inactive
same,fold change,[10]; [19],0.988 (inactive)
same,fold change,[10]; [14],0.746
same,cell count,[10]; [15],9220
same,cell count,[10]; [16],9330
same,z-score,[11]; [17],-0.321 (inactive)
same,z-score,[11]; [18],0.618
COc1cccc2c1[C@]13CCN(CC4CC4)[C@H](C2)[C@]1(OC)CCC(=O)C3,outcome,[6],inactive
same,outcome,[7],inactive
same,outcome,[9],inactive
CO/C1=C/C(C)=C\[C@@H](C)[C@@H](O)[C@@H](C)C/C(C)=C\C=C/[C@H](OC)[C@@H]([C@@H](C)[C@@H](O)[C@H](C)[C@@]2(O)C[C@@H](O)[C@H](C)[C@@H](C(C)C)O2)OC1=O,AC50,[7],11800 nM (active)
same,AC50,[8],9350 nM (active)
same,AC50,[3],393 nM (active)
same,AC50,[9],3720 nM (active)
same,AC50,[4],9860 nM (active)
same,IC50,[5],49.4 nM (active)
CC(C)N(CCNC(=O)CN1CCCC1=O)C(C)C,outcome,[6],inactive
same,outcome,[7],inactive
same,outcome,[8],inactive
same,outcome,[9],inactive
same,fold change,[10]; stronger effect = lower value,0.88 (inactive)
same,fold change,[10]; [14],0.862
same,cell count,[10]; [15],9340
same,cell count,[10]; [16],10600
same,z-score,[11]; [17],-0.352 (inactive)
same,z-score,[11]; [18],0.7
CC1=C(CC/C(C)=C/CCC2=CCC(C3=CC(=O)OC3O)OC2O)C(C)(C)CCC1 (configuration not stated),outcome,[6],inactive
same,outcome,[7],inactive
same,outcome,[8],inactive
same,outcome,[9],inactive
same,fold fluorescence,[13],4.39 [at 120 µM] (inactive)
CC(=O)OCC1=C(C(=O)O)N2C(=O)[C@@H](N)[C@@H]2SC1,outcome,[6],inactive
same,outcome,[9],inactive
CCOC(=O)c1c(/C(C#N)=C\N)c2ccc(Cl)c(Cl)c2n1C,outcome,[6],inactive
same,outcome,[7],inactive
same,outcome,[2],inactive
same,outcome,[9],inactive
same,outcome,[4],inactive
same,outcome,[5],inactive
CNC(=O)N1N=C(c2ccc(N)cc2)c2cc3c(cc2CC1C)OCO3 (configuration not stated),outcome,[7],inactive
same,outcome,[9],inactive
C1=C2CCCN[C@H]2[C@@H]2C[C@H]1[C@H]1CCCCN1C2,outcome,[6],inactive
same,outcome,[7],inactive
same,outcome,[8],inactive
same,outcome,[9],inactive
same,fold change,[10]; [19],0.948 (inactive)
same,fold change,[10]; [14],1.03
same,cell count,[10]; [15],10000
same,cell count,[10]; [16],10600
same,z-score,[11]; [17],-0.38 (inactive)
same,z-score,[11]; [18],0.546
C[C@H]1[C@@H](CC(C[C@H]2O[C@@H]3O[C@]4(C)CC[C@H]5[C@H](C)CC[C@@H]([C@H]2C)[C@@]35OO4)CS(=O)(=O)c2ccc(COC(=O)N(C)C)cc2)O[C@@H]2O[C@]3(C)CC[C@H]4[C@H](C)CC[C@@H]1[C@@]24OO3 (some centres not stated),AC50,[8],209 nM (active)
